# Active and inactive are the calls of the source. Unless noted, no rule for the calls is given here.
# Columns and labels:
# [1] = test system: Wnt5a (protein binding on small-molecule microarray); assay: small molecules binding Wnt5a protein – biophysical, small-molecule microarray, 635/667 nm fluorescence, primary screen (AID 1142); conditions: 635 nm fluorescence, higher = more signal;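 also: fluorescence read at 667 nm with signal to noise per printed feature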
# [2] = ATP-based viability of Huh7 replicon cells – cell-based, CellTiter-Glo luminescence, basal, 48 h, cytotoxicity control for HCV replication inhibitor project, primary screen (AID 1143); conditions: higher = more signal, called active from +8 up or from −8 down;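 also: Huh7 hepatoma cells carrying a hepatitis C replication reporter with no stimulus; test concentration not given here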
# [3] = Pseudomonas biofilm growth suppression – PAO1 strain, BacTiter-Glo luminescence, LB-PBS, primary screen (AID 1144); conditions: P. aeruginosa PAO1 biofilm, 12 h, higher = more signal
# [4] = basal CRE-LacZ reporter activity in PC12 – cell-based, unstimulated, primary screen (AID 1145); conditions: no forskolin, luminescence, 4.5 h, higher = more signal, called active from +8 up or from −8 down
# [5] = forskolin-driven CRE-LacZ activity in PC12 – cell-based, CRE-LacZ reporter, forskolin-stimulated, primary screen (AID 1146); conditions: luminescence, 4.5 h, higher = more signal, called active from +8 up or from −8 down;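 also: PC12 cells with 6xCRE LacZ reporter stimulated by forskolin 10 µM; beta-galactosidase reporter signal reflecting CREB driven transcription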
# [6] = target: Streptavidin (Streptomyces avidinii) (UniProt P22629); assay: compounds binding control protein streptavidin – biophysical, small-molecule microarray, 635/667 nm fluorescence, artefact control for SMM compound annotation, primary screen (AID 1147); conditions: higher = more signal;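 also: signal reflects streptavidin binding to arrayed compounds as a control protein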
# Sequence of Streptavidin (Streptomyces avidinii) (P22629 whole entry, looked up): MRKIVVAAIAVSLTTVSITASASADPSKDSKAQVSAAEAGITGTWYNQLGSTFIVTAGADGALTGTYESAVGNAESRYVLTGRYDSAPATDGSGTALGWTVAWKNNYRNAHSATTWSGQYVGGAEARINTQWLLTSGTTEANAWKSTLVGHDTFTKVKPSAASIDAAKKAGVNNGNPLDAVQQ
# [7] = probe aInhba binding on compound microarray – biochemical, small-molecule microarray, 635/667 nm fluorescence, primary screen (AID 1148); conditions: higher = more signal;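 also: score merges 667nm spot fluorescence with signal-to-noise for antibody binding to printed compounds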
# Torsin-1A (Homo sapiens) [8] = target: Torsin-1A (Homo sapiens) (UniProt O14656); assay: TOR1A wild-type binding on microarray – cell lysate, small-molecule microarray, lysate, 635/667 nm, primary screen (AID 1149); conditions: COS7 hTOR1A-WT lysate, 635 nm fluorescence, higher = more signal
# Sequence of Torsin-1A (Homo sapiens) (O14656 whole entry, looked up): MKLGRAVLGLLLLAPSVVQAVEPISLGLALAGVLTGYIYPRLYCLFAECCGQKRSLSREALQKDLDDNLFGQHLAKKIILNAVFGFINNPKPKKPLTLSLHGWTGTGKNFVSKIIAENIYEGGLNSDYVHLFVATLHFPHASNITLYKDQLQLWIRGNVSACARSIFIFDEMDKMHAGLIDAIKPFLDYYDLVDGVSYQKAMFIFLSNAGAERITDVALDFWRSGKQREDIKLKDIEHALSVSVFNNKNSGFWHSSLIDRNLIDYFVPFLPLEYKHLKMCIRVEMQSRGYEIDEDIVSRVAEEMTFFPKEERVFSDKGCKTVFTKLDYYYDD
# Torsin-1A (Homo sapiens) [9] = target: Torsin-1A (Homo sapiens) (UniProt O14656); assay: torsin A mutant lysate binding on microarrays – cell lysate, small-molecule microarray, COS7 lysate, 635/667 nm fluorescence, primary screen (AID 1150); conditions: COS7 hTOR1A mutant lysate, 635 nm fluorescence, higher = more signal;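 also: score pools 667 nm emission and signal to noise measuring lysate protein binding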
# [10] = test system: Sonic hedgehog protein (Shh); assay: Sonic hedgehog microarray binding compounds – biochemical, small-molecule microarray, 635/667 nm fluorescence, primary screen (AID 1151); conditions: 635 nm fluorescence, higher = more signal;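 also: Shh protein binding to compounds spotted on small-molecule microarray slides; score combines spot fluorescence intensity with signal-to-noise across triplicate slides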
SMILES,composite z-score [1],z-score [2],z-score [3],z-score [4],z-score [5],composite z-score [6],composite z-score [7],composite z-score (Torsin-1A (Homo sapiens) [8]),composite z-score (Torsin-1A (Homo sapiens) [9]),composite z-score [10]
CCCN1C(=O)[C@]2(Cc3ccccc31)N=C(c1ccc(OCCCO)cc1)O[C@@H]2c1ccccc1,0.489,-5.07 (inactive),-2.3 (inactive),0.344 (inactive),-0.647 (inactive),0.899,-0.0087,0.738,0.423,1.12
CC[C@@H]1O[Si](C(C)C)(C(C)C)c2c1cc(-c1cc(C)c(OC)c(C)c1)nc2-c1ccc(Oc2ccccc2)cc1,-0.216,0.0485 (inactive),-0.523 (inactive),-0.491 (inactive),0.316 (inactive),-0.21,-0.231,-0.851,-0.542,0.305
COc1ccc([Si](C)(C)[C@H]2[C@H](CC(=O)N(CCO)Cc3ccccc3)O[C@@]3(C(=O)N(C)c4c(Br)cc(C)cc43)[C@@H]2C)cc1,0.306,-5.69 (inactive),-1.43 (inactive),9.7 (active),-2.49 (inactive),0.527,-0.128,2.12,1.98,1.72
O=C1C2C=CC(C(O)c3cccc(O)c3)N(Nc3ccc([N+](=O)[O-])cc3)C2C(=O)N1c1ccccc1 (stereo not given),0.22,-0.933 (inactive),-0.271 (inactive),-0.257 (inactive),-0.489 (inactive),0.514,0.0649,0.331,0.132,-0.164
COc1cccc(C)c1NC(=O)O[C@H]1[C@H](OC(=O)Nc2ccccc2-c2ccccc2)[C@H](OC(=O)Nc2ccccc2-c2ccccc2)[C@@H](OC)O[C@@H]1CO,0.63,-3.45 (inactive),1.14 (inactive),-0.207 (inactive),-0.433 (inactive),1.26,0.0128,0.561,0.455,1.39
CO[C@H]1O[C@H](CO)[C@@H](OC(=O)Nc2ccc(Br)cc2)[C@@H]2OC(=O)[C@@H](Cc3ccccc3)C/C=C/C[C@H](Cc3ccccc3)C(=O)O[C@@H]12,0.891,-5.16 (inactive),-0.435 (inactive),-0.263 (inactive),-0.396 (inactive),-0.0062,0.115,0.048,0.91,0.0376
COC(=O)[C@@]1(Cc2ccc(OC)cc2)[C@H]2c3cc(C(=O)N(C)C)n(Cc4ccc(C)o4)c3C[C@H]2CN1C(=O)c1ccccc1,0.331,-1.93 (inactive),1.15 (inactive),-0.568 (inactive),-0.46 (inactive),0.57,0.112,-0.0657,0.567,-0.797

# — PubChem BioAssay
